Source: PubChem BioAssay (NCATS)
Values joined by “and” are separate entries in the source; they are usually repeats but may differ in a detail not shown here. Identical values can stand only once. Results filed as inconclusive are left out. Where a call stands in place of a potency, no number is given. Some compounds were tested as several samples or in several runs, with calls that do not always agree. Active and inactive are the calls of the source. Unless noted, the rule behind the calls is not given here.

Experiments:
[1] = target: Androgen receptor (Homo sapiens) (UniProt P10275); test: qHTS assay for small molecule agonists of androgen receptor signaling (AID 588515; active = well fitted curve in the direction sought with a large enough effect in the signal ratio, with a control signal flat; the % refers to the signal ratio); settings: AR-UAS-bla HEK293, beta-lactamase ratio, agonist 16 h; stronger effect = higher value
Chain of Androgen receptor (Homo sapiens) (P10275 whole entry, looked up): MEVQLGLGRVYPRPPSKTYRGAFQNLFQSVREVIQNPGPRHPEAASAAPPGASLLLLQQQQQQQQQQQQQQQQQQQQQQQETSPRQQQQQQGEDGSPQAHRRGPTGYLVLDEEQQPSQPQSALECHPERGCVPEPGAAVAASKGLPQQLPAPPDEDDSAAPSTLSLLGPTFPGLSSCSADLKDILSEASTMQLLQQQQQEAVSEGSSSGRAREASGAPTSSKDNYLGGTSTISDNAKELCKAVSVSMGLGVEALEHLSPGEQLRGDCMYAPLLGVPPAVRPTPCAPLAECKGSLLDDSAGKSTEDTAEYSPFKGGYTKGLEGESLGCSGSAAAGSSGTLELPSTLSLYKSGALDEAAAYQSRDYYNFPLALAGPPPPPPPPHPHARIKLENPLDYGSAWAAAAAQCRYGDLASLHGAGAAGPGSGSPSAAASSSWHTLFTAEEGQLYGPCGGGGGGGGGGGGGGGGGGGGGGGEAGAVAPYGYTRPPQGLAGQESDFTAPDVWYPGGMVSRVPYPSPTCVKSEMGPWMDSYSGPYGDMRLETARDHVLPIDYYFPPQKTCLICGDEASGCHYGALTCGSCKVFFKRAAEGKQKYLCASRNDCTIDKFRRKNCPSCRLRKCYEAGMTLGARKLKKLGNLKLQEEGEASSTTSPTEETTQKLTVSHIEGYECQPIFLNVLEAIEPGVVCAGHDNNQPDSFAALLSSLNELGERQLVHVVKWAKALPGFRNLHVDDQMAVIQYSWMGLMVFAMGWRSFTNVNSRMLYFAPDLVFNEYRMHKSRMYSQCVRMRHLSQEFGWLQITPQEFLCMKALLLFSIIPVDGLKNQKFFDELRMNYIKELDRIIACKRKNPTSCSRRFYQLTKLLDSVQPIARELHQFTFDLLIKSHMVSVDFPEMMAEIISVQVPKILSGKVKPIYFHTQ
How it was run: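 Stimulation of an AR-responsive β-lactamase reporter in GripTite HEK293 cells was measured after 16 h compound exposure at 37 °C, via CCF4 fluorescence after 2 h RT. EC50 from Hill fits, normalized to R1881 at 30 nM.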

[2] = target: Androgen receptor (Homo sapiens) (UniProt P10275); test: qHTS assay for small molecule antagonists of androgen receptor signaling (AID 588516; active = well fitted curve in the direction sought with a large enough effect in the signal ratio, with a control signal flat, not every such curve was filed as active; the % refers to the signal ratio; note: potency is the fitted concentration of half-maximal effect); settings: AR-UAS-bla HEK293, beta-lactamase ratio, antagonist mode, 16 h; series mostly up to 76.8 µM
How it was run: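 Antagonist mode: inhibition of R1881-stimulated (10 nM final) bla reporter in GeneBLAzer AR HEK 293 cells, 16 h at 37C, compounds titrated. IC50 and efficacy from Hill-equation fits of 405/460–530 nm FRET ratios.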

[3] = target: Peroxisome proliferator-activated receptor gamma (Homo sapiens) (UniProt P37231); test: qHTS assay for small molecule agonists of peroxisome proliferator-activated receptor gamma signaling (AID 588536; active = well fitted curve in the direction sought with a large enough effect in the signal ratio, with a control signal flat, not every such curve was filed as active; the % refers to the signal ratio); settings: HEK293 PPARg-UAS-bla, beta-lactamase ratio, 16 h; series mostly up to 76.7 µM
Chain of Peroxisome proliferator-activated receptor gamma (Homo sapiens) (P37231 whole entry, looked up): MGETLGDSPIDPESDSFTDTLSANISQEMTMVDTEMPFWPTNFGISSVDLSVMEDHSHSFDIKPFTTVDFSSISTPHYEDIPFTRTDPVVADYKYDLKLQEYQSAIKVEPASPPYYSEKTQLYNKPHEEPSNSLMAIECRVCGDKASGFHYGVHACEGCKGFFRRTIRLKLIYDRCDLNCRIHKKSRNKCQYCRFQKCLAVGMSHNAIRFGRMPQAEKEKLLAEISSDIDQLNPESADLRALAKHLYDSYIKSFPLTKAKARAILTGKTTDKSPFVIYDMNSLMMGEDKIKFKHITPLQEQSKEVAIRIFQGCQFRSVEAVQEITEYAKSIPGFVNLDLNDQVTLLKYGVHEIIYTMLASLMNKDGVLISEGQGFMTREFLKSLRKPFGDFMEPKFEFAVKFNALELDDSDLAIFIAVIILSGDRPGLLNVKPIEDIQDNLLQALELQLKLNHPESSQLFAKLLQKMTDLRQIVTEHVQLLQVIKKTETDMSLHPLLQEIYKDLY
How it was run: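 Compound treatment: 16 h, 37 C, HEK293 GeneBLAzer cells. Detection: CCF4, 2 h RT. Values: Hill-fit EC50, efficacy as % of 2 uM rosiglitazone.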

[4] = target: Peroxisome proliferator-activated receptor gamma (Homo sapiens) (UniProt P37231); test: qHTS assay for small molecule antagonists of peroxisome proliferator-activated receptor gamma signaling (AID 588537; active = well fitted inhibition curve with a large enough effect in the signal ratio, with a control signal flat, not every such curve was filed as active; the % refers to the signal ratio; note: potency is the fitted concentration of half-maximal effect); settings: HEK293 PPARg-UAS-bla, beta-lactamase ratio, antagonist mode; series mostly up to 76.8 µM
How it was run: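 Cell-based beta-lactamase assay; GW9662 served as the antagonist control. Stimulation used rosiglitazone, final 50 nM, 16 h, 37 C.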

[5] = target: Vitamin D3 receptor (Homo sapiens) (UniProt P11473); test: qHTS assay for small molecule antagonists of vitamin D receptor signaling (AID 588541; calls by dose curve;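 note: receptor activated by calcitriol during compound treatment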); settings: HEK293T VDR-UAS-bla, beta-lactamase ratio, antagonist mode; series mostly up to 76.7 µM
Chain of Vitamin D3 receptor (Homo sapiens) (P11473 whole entry, looked up): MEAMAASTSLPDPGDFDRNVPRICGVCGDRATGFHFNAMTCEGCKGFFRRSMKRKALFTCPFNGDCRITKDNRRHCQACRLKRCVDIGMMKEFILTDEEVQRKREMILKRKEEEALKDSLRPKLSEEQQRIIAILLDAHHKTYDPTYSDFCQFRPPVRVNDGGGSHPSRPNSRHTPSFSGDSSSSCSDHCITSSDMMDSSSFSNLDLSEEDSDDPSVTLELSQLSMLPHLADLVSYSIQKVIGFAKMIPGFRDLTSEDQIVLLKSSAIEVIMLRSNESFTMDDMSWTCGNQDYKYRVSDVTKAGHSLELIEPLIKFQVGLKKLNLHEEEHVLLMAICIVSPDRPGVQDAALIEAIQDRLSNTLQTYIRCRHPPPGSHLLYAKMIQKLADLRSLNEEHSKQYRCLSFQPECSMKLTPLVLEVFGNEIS
How it was run: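 Antagonist-mode beta-lactamase reporter assay: HEK293T VDR-UAS-bla cells were exposed to titrated compound alongside 1-alpha,25-dihydroxyvitamin D3 at 3 nM final for 16 h. Values were normalized to the 50 nM agonist control and DMSO basal, with IC50 and efficacy from Hill equation fits.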

[6] = target: Nuclear receptor subfamily 1 group I member 2 (Rattus norvegicus) (UniProt Q9R1A7); test: qHTS assay for small molecule activators of the rat pregnane X receptor (rPXR) signaling pathway (AID 651751); settings: rPXR reporter cells, luciferase (One-Glo), 24 h
Chain of Nuclear receptor subfamily 1 group I member 2 (Rattus norvegicus) (Q9R1A7 whole entry, looked up): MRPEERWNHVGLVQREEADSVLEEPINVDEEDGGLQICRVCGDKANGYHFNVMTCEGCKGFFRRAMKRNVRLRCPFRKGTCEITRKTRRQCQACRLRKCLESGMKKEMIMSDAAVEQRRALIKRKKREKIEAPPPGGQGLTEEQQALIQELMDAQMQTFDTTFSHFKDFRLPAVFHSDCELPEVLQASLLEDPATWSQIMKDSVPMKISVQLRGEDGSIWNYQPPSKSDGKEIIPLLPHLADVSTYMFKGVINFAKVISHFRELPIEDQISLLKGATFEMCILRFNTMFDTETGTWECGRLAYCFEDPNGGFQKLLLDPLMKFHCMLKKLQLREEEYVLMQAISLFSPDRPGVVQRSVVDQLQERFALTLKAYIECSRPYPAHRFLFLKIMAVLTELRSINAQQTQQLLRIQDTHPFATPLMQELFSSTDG

[7] = qHTS assay for small molecule activators of the human pregnane X receptor (PXR) signaling pathway (AID 720659); settings: DPX-2 HepG2 CYP3A4-luciferase, 24 h; series mostly up to 92.3 µM
[8] = target: Glucocorticoid receptor (Homo sapiens) (UniProt P04150); test: qHTS assay for small molecule antagonists of glucocorticoid receptor signaling (AID 588533; active = well fitted inhibition curve with a large enough effect in the signal ratio, with a control signal flat, not every such curve was filed as active; the % refers to the signal ratio;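 note: cells stimulated with 2 nM dexamethasone as agonist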); settings: HeLa MMTV-bla, GRE beta-lactamase ratio, antagonist mode, 18 h; series mostly up to 76.8 µM
Chain of Glucocorticoid receptor (Homo sapiens) (P04150 whole entry, looked up): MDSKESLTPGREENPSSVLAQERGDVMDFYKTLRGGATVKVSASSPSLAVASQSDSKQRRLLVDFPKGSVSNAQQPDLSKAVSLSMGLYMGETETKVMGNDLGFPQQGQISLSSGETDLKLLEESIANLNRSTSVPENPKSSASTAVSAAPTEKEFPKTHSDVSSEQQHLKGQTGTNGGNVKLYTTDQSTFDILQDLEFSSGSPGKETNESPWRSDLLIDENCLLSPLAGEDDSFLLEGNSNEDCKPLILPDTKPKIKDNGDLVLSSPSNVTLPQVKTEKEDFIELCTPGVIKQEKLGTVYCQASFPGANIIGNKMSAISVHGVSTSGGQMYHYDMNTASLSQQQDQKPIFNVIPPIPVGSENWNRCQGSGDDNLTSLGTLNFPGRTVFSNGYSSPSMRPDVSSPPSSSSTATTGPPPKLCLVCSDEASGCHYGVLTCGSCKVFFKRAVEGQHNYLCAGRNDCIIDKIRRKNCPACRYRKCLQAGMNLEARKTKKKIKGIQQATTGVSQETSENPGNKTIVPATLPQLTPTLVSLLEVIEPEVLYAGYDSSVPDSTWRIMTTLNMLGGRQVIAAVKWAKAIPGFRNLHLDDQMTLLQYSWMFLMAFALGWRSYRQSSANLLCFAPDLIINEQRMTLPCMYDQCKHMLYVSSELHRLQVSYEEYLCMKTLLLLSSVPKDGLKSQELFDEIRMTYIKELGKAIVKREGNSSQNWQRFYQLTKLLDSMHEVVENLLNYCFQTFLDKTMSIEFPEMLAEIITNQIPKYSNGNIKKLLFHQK
How it was run: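 Antagonist-mode qHTS: compound titrations added to GRE-bla HeLa cells, then dexamethasone 2 nM final; 18 h, 37 C. CCF4 FRET fluorescence normalized to dexamethasone and DMSO; IC50 from Hill fit.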

[9] = qHTS assay for small molecule activators of the p53 signaling pathway (AID 651743; active = well fitted activation curve with a large enough effect in the signal ratio, not every such curve was filed as active; the % refers to the signal ratio); settings: HCT-116 p53RE-bla, beta-lactamase FRET ratio, 16 h; activation: stronger effect = higher value
How it was run: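 A beta-lactamase reporter under p53 response element control, stably carried by HCT-116 cells, reported pathway activation. Test compounds were applied for 16 hours at 37 C, and fluorescence was measured 2 hours after adding the B/G FRET substrate.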

[10] = qHTS assay for small molecule agonists of the antioxidant response element (ARE) signaling pathway (AID 651741; active = well fitted activation curve with a large enough effect in the signal ratio; the % refers to the signal ratio; note: potency is the fitted concentration of half-maximal effect); settings: HepG2 ARE-bla reporter, beta-lactamase FRET ratio, 16 h; series mostly up to 96 µM
How it was run: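 Agonist activity is measured as ARE-driven beta-lactamase expression in a stable HepG2 reporter line, using 16 h compound treatment at 37 C and a FRET substrate fluorescence readout after 2 h.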

[11] = target: Estrogen receptor (Homo sapiens) (UniProt P03372); test: qHTS assay for small molecule agonists of estrogen receptor alpha signaling (AID 588514; calls by dose curve; note: nearly all actives have a fitted effect of over 70% in size); settings: ER-alpha-UAS-bla HEK293, beta-lactamase ratio, 18 h; series mostly up to 76.8 µM
Chain of Estrogen receptor (Homo sapiens) (P03372 whole entry, looked up): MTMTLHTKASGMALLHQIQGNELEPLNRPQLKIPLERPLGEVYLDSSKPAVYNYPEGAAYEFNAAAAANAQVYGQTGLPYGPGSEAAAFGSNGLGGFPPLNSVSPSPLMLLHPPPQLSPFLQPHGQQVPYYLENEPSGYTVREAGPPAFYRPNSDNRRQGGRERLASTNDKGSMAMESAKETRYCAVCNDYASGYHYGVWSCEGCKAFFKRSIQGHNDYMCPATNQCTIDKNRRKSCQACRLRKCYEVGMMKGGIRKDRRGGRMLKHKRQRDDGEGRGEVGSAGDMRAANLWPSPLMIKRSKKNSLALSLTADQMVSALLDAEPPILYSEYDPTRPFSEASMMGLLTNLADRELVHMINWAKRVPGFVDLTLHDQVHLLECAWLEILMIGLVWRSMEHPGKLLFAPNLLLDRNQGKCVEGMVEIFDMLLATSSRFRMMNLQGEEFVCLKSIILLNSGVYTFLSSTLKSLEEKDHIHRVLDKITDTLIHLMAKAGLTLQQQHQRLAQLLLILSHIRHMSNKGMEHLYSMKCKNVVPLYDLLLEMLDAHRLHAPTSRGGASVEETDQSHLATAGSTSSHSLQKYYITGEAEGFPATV
How it was run: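 Read-out: CCF4 fluorescence from a beta-lactamase reporter in ER-alpha-UAS-bla HEK 293 cells after 18 hrs of compound exposure at 37 C. Normalized to 20 nM 17-beta-estradiol (100%) and DMSO (0%).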

[12] = qHTS assay for small molecule disruptors of the mitochondrial membrane potential - 1 hr assay (AID 651754; calls by dose curve; note: potency is the fitted concentration of half-maximal effect; nearly all actives have a fitted effect of over 35% in size); settings: series mostly up to 92.2 µM
How it was run: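 Read-out: dye fluorescence at 490 nm ex/535 nm em (monomers) and 540 nm ex/590 nm em (aggregates) in HepG2 cells. Compound exposure 1 hr at 37C, followed by 30 min dye loading.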

In the case of C[N+]1(C)CCCCC1, the activation [1] was 4.04% (inactive), the Potency [2] was “inactive” and the Potency [3] was “inactive”. The Potency [4] was “inactive”, the Potency [5] was “inactive” and the max response [6] was 3.55% (inactive). For the same compound, the outcome [7] was “inactive”.

With COc1cc(OC)nc(NC(=O)NS(=O)(=O)c2cc(NC=O)ccc2C(=O)N(C)C)n1 the activation [1] was 1.85% (inactive), the Potency [2] was “inactive” and the Potency [8] was “inactive”. The Potency [3] was “inactive”, the Potency [4] was “inactive” and the Potency [5] was “inactive”. For the same compound, the activation [9] was -3.45% (inactive), the max response [6] was -9.56% (inactive) and the outcome [7] was “inactive”.

With O=C(NC(=O)c1c(F)cccc1F)Nc1cc(Cl)c(OC(F)(F)C(F)C(F)(F)F)c(Cl)c1F (stereo not given) the activation [1] was -3.76% (inactive), the Potency [2] was “inactive” and the Potency [3] was “inactive”. For the same compound, the Potency [10] was 30.6 µM (active), the activation [9] was 2.49% (inactive) and the max response [6] was 9.17% (inactive).

For CC1(C)C(C(=O)OC(C#N)c2cccc(Oc3ccccc3)c2)C1(C)C (stereo not given), the Potency [11] was “inactive” and the Potency [5] was “inactive”.

In the case of COC(=O)c1c(C(F)F)nc(C(F)(F)F)c(C2=NCCS2)c1CC(C)C, the activation [1] was -1.74% (inactive), the Potency [2] was “inactive” and the activation [9] was 6.04% (inactive).

In the case of O=[As](O)(O)O, the activation [1] was -0.986% (inactive), the Potency [2] was “inactive” and the Potency [8] was “inactive”. For the same compound, the Potency [3] was “inactive”, the activation [9] was -0.546% (inactive) and the max response [6] was -1.48% (inactive). The outcome [7] was “inactive”.

With CCCOc1nn(C(=O)NS(=O)(=O)c2ccccc2C(=O)OC)c(=O)n1C the activation [1] was 9.43% (inactive), the Potency [2] was “inactive” and the Potency [8] was “inactive”. For the same compound, the Potency [3] was “inactive”, the Potency [4] was “inactive” and the Potency [5] was “inactive”. For the same compound, the Potency [10] was “inactive”, the activation [9] was 0.234% (inactive) and the max response [6] was 4.67% (inactive). The outcome [7] was “inactive”.

For CCCCOC(=O)c1ccccc1C(=O)O, the activation [1] was 5.7% (inactive), the Potency [3] was “inactive” and the Potency [4] was “inactive”. For the same compound, the activation [9] was -2.82% (inactive), the max response [6] was -8.39% (inactive) and the outcome [7] was “inactive”.

With COc1cc(OC)nc(NC(=O)NS(=O)(=O)c2ncccc2C(F)(F)F)n1 the activation [1] was 3.3% (inactive), the Potency [2] was “inactive” and the Potency [8] was “inactive”. For the same compound, the Potency [3] was “inactive”, the Potency [4] was “inactive” and the Potency [5] was “inactive”. For the same compound, the activation [9] was -1.26% (inactive), the max response [6] was 0.924% (inactive) and the outcome [7] was “inactive”.

In the case of CNC(=O)N(C)c1nc2ccccc2s1, the activation [1] was -11.3% (inactive), the Potency [8] was “inactive” and the Potency [3] was “inactive”. For the same compound, the Potency [10] was 27.3 µM (active).

With CO/N=C(/C1=NOCCO1)c1ccccc1Oc1ncnc(Oc2ccccc2Cl)c1F the Potency [4] was 25.1 µM (active) and the outcome [7] was “inactive”.

For O=P(OCC(Br)CBr)(OCC(Br)CBr)OCC(Br)CBr (stereo not given), the activation [1] was -12.7% (inactive), the Potency [10] was 15.4 µM (active) and the activation [9] was 10.6% (inactive). For the same compound, the max response [6] was 0.175% (inactive).

With C#CCC1=C(C)[C@H](OC(=O)[C@H]2[C@H](C=C(C)C)C2(C)C)CC1=O the Potency [3] was “inactive”, the Potency [5] was “inactive” and the Potency [10] was 61.1 µM (active). The activation [9] was 1.18% (inactive).

In the case of CCCSP(=O)(OCC)Oc1ccc(Br)cc1Cl (stereo not given), the Potency [3] was “inactive”, the activation [9] was 3.94% (inactive) and the max response [6] was 7.3% (inactive). The outcome [7] was “inactive”.

For CNc1cnn(-c2cccc(C(F)(F)F)c2)c(=O)c1Cl, the Potency [5] was “inactive”.

In the case of Cc1nc(N(C)C)nc(OC(=O)N(C)C)c1C, the Potency [8] was “inactive”, the Potency [3] was “inactive” and the Potency [4] was “inactive”. The Potency [5] was “inactive”, the Potency [10] was “inactive” and the max response [6] was -4.44% (inactive). The outcome [7] was “inactive”.

In the case of CC1(C)CN=C(NN=C(/C=C/c2ccc(C(F)(F)F)cc2)/C=C/c2ccc(C(F)(F)F)cc2)NC1, the Potency [2] was 35.5 µM (active) and the outcome [7] was “inactive”.

For CCCN(CCOc1c(Cl)cc(Cl)cc1Cl)C(=O)n1ccnc1, the Potency [8] was “inactive”, the Potency [3] was “inactive” and the Potency [4] was 44.7 µM (active) and inactive. The Potency [10] was 30.6 µM (active) and 48.6 µM (active).

With c1ccc2c(c1)[nH]c1ccccc12 the activation [1] was 0.372% (inactive) and the Potency [12] was 59.6 µM (active).

With CCC[CH2][Sn]([CH2]CCC)([CH2]CCC)[CH2]CCC the Potency [8] was “inactive”, the Potency [4] was “inactive” and the Potency [5] was “inactive”. The Potency [10] was “inactive”, the activation [9] was -3.46% (inactive) and the max response [6] was 8.28% (inactive). For the same compound, the outcome [7] was “inactive”.

For CN/C(=N/[N+](=O)[O-])NCC1CCOC1 (stereo not given), the Potency [10] was “inactive” and the activation [9] was 3.08% (inactive).

With CC(Oc1cc(Cl)c(Cl)cc1Cl)C(=O)O (stereo not given) the Potency [8] was “inactive”, the Potency [5] was “inactive” and the max response [6] was 2.63% (inactive). For the same compound, the outcome [7] was “inactive”.

In the case of Clc1ccc([C@@]2(Cn3cncn3)C[C@@H](Br)CO2)c(Cl)c1, the Potency [4] was “inactive”, the Potency [5] was “inactive” and the activation [9] was -2.11% (inactive).

In the case of CCC(C)(c1ccc(O)cc1)c1ccc(O)cc1, the Potency [3] was “inactive”, the Potency [4] was “inactive” and the Potency [10] was 54.5 µM (active). For the same compound, the max response [6] was -0.68% (inactive).

In the case of Clc1ccc([C@@]2(Cn3cncn3)C[C@H](Br)CO2)c(Cl)c1, the Potency [8] was “inactive”, the Potency [3] was “inactive” and the Potency [10] was “inactive”. For the same compound, the activation [9] was 0.484% (inactive).

For CC(O)CN(CC(C)O)CC(C)O (stereo not given), the Potency [8] was “inactive”, the Potency [10] was 54.5 µM (active) and the activation [9] was -9.86% (inactive). The max response [6] was -0.821% (inactive) and the outcome [7] was “inactive”.

With Nc1nc(N)nc(N)n1 the Potency [3] was “inactive”, the Potency [4] was “inactive” and the Potency [5] was “inactive”. For the same compound, the Potency [10] was “inactive”, the activation [9] was -2.16% (inactive) and the max response [6] was -3.43% (inactive). For the same compound, the outcome [7] was “inactive”.

For COc1nn(C(=O)NS(=O)(=O)c2ccccc2OC(F)(F)F)c(=O)n1C, the Potency [8] was “inactive”, the Potency [3] was “inactive” and the Potency [4] was “inactive”. For the same compound, the Potency [5] was “inactive”, the max response [6] was 1.31% (inactive) and the outcome [7] was “inactive”.

In the case of Cc1cc(C2CC2)nc(Nc2ccccc2)n1, the Potency [3] was “inactive”, the Potency [4] was “inactive” and the Potency [5] was “inactive”. The Potency [10] was 54.5 µM (active).

For CCOc1cc(C(C)(C)C)ccc1C1COC(c2c(F)cccc2F)=N1 (stereo not given), the activation [1] was -19.9% (inactive) and the Potency [10] was 12.2 µM (active).

With COC(C)(C)CCC[C@H](C)C/C=C/C(C)=C/C(=O)OC(C)C the activation [1] was -8.45% (inactive), the Potency [10] was 68.6 µM (active) and the activation [9] was -4.16% (inactive).

In the case of CCNc1nc(NC(C)C)nc(OC)n1, the Potency [8] was “inactive”, the Potency [3] was “inactive” and the Potency [10] was “inactive”. For the same compound, the activation [9] was -0.985% (inactive), the max response [6] was 0.846% (inactive) and the outcome [7] was “inactive”.

With CCOC(=O)COc1cc(-c2nn(C)c(OC(F)F)c2Cl)c(F)cc1Cl the Potency [2] was “inactive”, the Potency [8] was “inactive” and the Potency [5] was “inactive”. For the same compound, the Potency [10] was 17.2 µM (active) and the max response [6] was 0.553% (inactive).

With COCC(=O)N(c1c(C)cccc1C)N1CCOC1=O the Potency [5] was “inactive”, the Potency [10] was “inactive” and the activation [9] was -3.26% (inactive). For the same compound, the max response [6] was 3.21% (inactive) and the outcome [7] was “inactive”.
